# Screening results (PubChem BioAssay)
# Sa ugtP lethal: compounds lethal to S. aureus RN4220 ugtP deletion mutant; OD600 growth, 16 h; growth inhibition, % (concentration not given with the values); 0.54% of 330,000 active; in the data active means growth inhibition above about 68%;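 further: plate controls were untreated wells for no effect and antibiotic for full effect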
# PfHsp40 yeast: compounds rescuing yeast from Plasmodium falciparum HSP40 toxicity; S. cerevisiae expressing PfHsp40, growth rescue, ATP luminescence; growth rescue, % at 12.5 µM; 0.68% of 340,000 active; in the data active means growth rescue above about 28%, passing the limit was not always enough; inconclusive means no clear call, values can overlap the other calls;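 further: yeast W303a lacking pdr1 and pdr3 grown in galactose medium; growth measured after three days at 30 °C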
# TcdB GH inh: TcdB glycohydrolase inhibition; P18177; TcdB glycohydrolase enzymatic assay, plate reader; inhibition, % at 9.99 µM; 0.24% of 350,000 active; in the data active means inhibition above about 10%
# Target sequence (P18177 whole entry, looked up): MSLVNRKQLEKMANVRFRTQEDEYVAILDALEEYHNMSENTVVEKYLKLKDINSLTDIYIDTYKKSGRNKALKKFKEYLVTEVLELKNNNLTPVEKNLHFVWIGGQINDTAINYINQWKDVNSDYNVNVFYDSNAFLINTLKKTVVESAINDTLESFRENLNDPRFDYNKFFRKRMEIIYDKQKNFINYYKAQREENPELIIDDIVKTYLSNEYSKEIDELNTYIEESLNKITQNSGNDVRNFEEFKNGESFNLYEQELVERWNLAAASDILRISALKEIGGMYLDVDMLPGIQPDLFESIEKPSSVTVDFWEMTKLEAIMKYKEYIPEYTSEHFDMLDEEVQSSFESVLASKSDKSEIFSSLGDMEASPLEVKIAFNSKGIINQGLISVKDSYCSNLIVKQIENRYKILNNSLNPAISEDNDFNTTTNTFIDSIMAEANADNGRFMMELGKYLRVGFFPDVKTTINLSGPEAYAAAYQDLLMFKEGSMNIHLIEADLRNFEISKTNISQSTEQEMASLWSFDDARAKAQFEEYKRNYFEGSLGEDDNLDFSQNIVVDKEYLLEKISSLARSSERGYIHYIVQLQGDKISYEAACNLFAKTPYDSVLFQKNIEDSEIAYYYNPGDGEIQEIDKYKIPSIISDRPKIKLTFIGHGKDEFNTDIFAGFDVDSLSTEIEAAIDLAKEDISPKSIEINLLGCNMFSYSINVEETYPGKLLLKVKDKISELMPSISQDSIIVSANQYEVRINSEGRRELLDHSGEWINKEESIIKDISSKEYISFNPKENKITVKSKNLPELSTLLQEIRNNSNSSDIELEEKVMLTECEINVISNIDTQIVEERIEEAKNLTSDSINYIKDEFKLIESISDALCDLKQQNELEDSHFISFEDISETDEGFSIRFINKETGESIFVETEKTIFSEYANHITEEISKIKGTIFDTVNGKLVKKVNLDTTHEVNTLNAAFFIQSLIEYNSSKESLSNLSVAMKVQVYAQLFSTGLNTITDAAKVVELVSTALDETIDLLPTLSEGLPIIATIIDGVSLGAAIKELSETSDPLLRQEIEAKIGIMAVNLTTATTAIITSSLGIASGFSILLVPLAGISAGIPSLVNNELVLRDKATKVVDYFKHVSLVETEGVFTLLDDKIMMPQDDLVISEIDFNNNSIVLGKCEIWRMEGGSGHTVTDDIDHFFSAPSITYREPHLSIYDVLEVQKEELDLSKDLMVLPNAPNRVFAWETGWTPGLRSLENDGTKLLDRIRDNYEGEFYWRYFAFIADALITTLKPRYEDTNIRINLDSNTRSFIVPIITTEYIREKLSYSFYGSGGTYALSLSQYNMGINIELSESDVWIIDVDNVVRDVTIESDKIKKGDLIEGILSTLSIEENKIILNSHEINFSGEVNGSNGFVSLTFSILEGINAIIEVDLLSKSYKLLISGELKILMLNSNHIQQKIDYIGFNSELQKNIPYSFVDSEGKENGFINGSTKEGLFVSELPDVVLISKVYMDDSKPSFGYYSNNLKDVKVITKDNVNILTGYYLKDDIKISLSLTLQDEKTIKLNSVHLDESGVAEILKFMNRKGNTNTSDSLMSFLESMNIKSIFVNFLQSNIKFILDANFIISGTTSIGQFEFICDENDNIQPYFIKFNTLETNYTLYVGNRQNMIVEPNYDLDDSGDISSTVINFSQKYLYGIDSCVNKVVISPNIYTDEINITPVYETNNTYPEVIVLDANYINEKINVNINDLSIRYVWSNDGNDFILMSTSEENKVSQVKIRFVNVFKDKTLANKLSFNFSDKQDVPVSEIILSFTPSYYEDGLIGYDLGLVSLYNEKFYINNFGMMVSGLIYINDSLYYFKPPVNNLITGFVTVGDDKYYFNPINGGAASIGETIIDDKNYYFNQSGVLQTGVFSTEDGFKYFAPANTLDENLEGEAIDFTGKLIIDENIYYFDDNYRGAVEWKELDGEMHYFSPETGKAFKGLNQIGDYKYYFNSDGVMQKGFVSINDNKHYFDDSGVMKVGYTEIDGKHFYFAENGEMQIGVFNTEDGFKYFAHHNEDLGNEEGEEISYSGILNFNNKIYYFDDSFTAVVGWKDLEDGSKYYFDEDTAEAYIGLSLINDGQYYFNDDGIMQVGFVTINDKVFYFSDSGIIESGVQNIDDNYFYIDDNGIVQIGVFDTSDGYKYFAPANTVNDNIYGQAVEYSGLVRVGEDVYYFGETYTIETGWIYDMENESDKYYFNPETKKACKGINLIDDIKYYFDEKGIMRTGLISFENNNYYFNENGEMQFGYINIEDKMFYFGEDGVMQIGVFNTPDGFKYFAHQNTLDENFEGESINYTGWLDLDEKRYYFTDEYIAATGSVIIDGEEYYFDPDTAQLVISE
# Mtb hypoxia rep: inhibitors of hypoxia-regulated fluorescent reporter in Mycobacterium tuberculosis; M. tuberculosis hypoxia-regulated fluorescent reporter, fluorescence; fluorescence inhibition, % (no concentration beside the values); AID 1159583; 0.1% of 300,000 active; in the data active means fluorescence inhibition mostly above about 23%, no sharp cut-off; inactive means mostly below about 17%
# MazF activator: increases E. coli MazEF RNase cleavage of RNA | P0AE70 | FAM/BHQ RNA-DNA oligo cleavage fluorescence, 5 h | activation, % at 20 µM | 0.32% of 350,000 active | AID 504720; in the data active means activation above about 50%
# Sa RN4220 lethal: kills Staphylococcus aureus RN4220. S. aureus RN4220 growth, OD600, 16 h. inhibition, % (concentration not given with the values). 0.33% of 330,000 active. AID 1259311; in the data active means inhibition above about 85%;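 further: plate controls were untreated cells for no effect and reference antibiotic for full effect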
# * = called active by the depositor; ? = inconclusive; . = not tested or not shown; + = active, no number. A selection: hits, their analogues and other compounds. The true share with any hit is near 1.3%.
SMILES,Sa ugtP lethal,PfHsp40 yeast,TcdB GH inh,Mtb hypoxia rep,MazF activator,Sa RN4220 lethal
COCCNC(=O)C1CC(=O)N(c2ccc(F)c(Cl)c2)C1 (configuration not stated),7.0,0.1,0.9,0.6,7.0,-0.3
Cc1ccc(S(=O)(=O)Oc2cccc(/C=N/Nc3ccc(C(=O)O)cc3)c2)cc1,.,-0.5,11.1*,.,-4.9,.
COc1ccc(/C=C2\SC(=S)N(CCC(=O)N3CCCCC3)C2=O)cc1,.,0.5,0.3,.,-11.1,.
c1ccc(Oc2cccc(OCCCn3cncn3)c2)cc1,16.5,94.8*,.,.,1.3,4.7
CC(=NNC(=O)CCC(=O)NN=C(C)c1ccc(C)o1)c1ccc(C)o1,2.4,.,.,-0.6,.,4.3
CS(=O)(=O)N1c2cccc3cccc(c23)S1(=O)=O,6.8,48.1*,-0.5,-11.1,-1.4,3.9
COC(=O)c1c(NC(=O)CSc2nnc(CNc3ccc(Cl)cc3)o2)sc(C)c1C,-12.9,50.7*,.,5.8,-5.9,0.2
COc1cc(C(=O)Oc2cc(N)n(S(=O)(=O)c3ccccc3)n2)cc(OC)c1OC,3.3,1.0,-0.7,-4.0,27.2,3.6
Cc1ccc(C)c2nc(Cl)c(C3NC(=O)c4ccccc4N3)cc12 (configuration not stated),5.0,-0.5,10.4*,14.9,11.7,1.4
COc1ccc(C(=O)CC(=O)C(=O)Nc2ccc(C)c(Cl)c2)cc1,97.2*,-0.9,1.2,2.9,1.7,78.3
O=[N+]([O-])c1c(NCCCO)cc(Sc2nc3ccccc3s2)c2nonc12,100.6*,-0.5,0.6,20.8,113.8*,87.4*
c1ccc(COc2ccc(OCCOCCn3cncn3)cc2)cc1,3.4,-0.4,0.0,9.5,-1.1,5.9
O=C(CN1CCOCC1)NN=C/C(Br)=C\c1ccccc1,1.7,.,.,-0.5,.,3.8
Cc1cc(C)c2[nH]c(O)c(N=Nc3ccc(C(=O)O)cc3)c2c1,85.0*,-1.7,-0.7,-2.5,0.5,90.4*
COc1cc(F)c(C2=CC(=O)CC(c3ccc(Cl)cc3)C2)cc1F (configuration not stated),16.5,.,.,10.6,.,-6.5
CC(C)C1O/C(=N/C(=O)Nc2ccc(Cl)c(Cl)c2)NC1=O (configuration not stated),99.9*,0.4,.,8.5,7.5,100.0*
Cc1ccc(Oc2nc3ccccc3n3cccc23)cc1,95.8*,0.0,.,.,7.1,-10.2
Cc1c(CCOC(=O)C23CC4(C)CC(C)(CC(C)(C4)C2)C3)sc[n+]1CC(=O)c1ccccc1,100.5*,0.3,1.8,5.1,19.8,98.1*
C(=NN1CCN(Cc2cccc3ccccc23)CC1)c1cccs1,39.3,.,.,8.1,.,-10.2
CC[C@@H](C)[C@@H]1CN([C@@H](CN2CCC[C@H]2CN2C(N)=NC[C@H]2C(C)C)C(C)C)C(=N)N1CCc1ccc(Cl)c(Cl)c1,100.6*,3.1,.,.,23.5,100.6*
COc1ccc(C(C)=NNc2ccccc2Cl)c(O)c1,20.4,.,.,9.2,.,7.6
CC1C/C(=C/c2cccn2C)C(=O)/C(=C/c2cccn2C)C1 (configuration not stated),6.2,1.6,.,8.7,+,5.8
O=C(NC(=S)Nc1ccc(S(=O)(=O)N2CCCCC2)cc1)c1ccc(Cl)cc1,91.0*,0.4,.,.,4.4,-9.9
O=C1CCC[C@@H]2c3[nH]c4ccccc4c3CCN12,.,.,0.8,.,.,.
Cc1nc2ccccc2nc1OCC(=O)Nc1ccc(F)cc1,-2.8,-0.3,12.3*,-5.3,7.1,1.1
SMILES,Sa ugtP lethal,PfHsp40 yeast,TcdB GH inh,Mtb hypoxia rep,MazF activator,Sa RN4220 lethal
COc1ccc(-c2nc3oc4cc(OC)ccc4c(=O)c3c(=O)n2Cc2ccco2)cc1,97.9*,0.9,.,4.8,2.2,27.5
CCCCN(C(=O)CSc1nnc(-c2ccco2)o1)c1c(N)n(Cc2ccccc2)c(=O)[nH]c1=O,6.3,0.5,0.0,-2.4,5.0,0.5
Cc1ccsc1C=NNc1ncc(Cl)cc1Cl,2.5,.,.,.,.,7.1
CC(C)(O)CCCC(C)(O)c1ccc(C(=O)O)cc1O (configuration not stated),1.4,54.9*,-0.4,.,-9.5,1.4
COC(=O)Nc1ccc(S(=O)(=O)N2CCCC(C(=O)O)C2)cc1 (configuration not stated),-17.7,-1.0,-0.4,0.5,-12.6,-7.7
CCOC(=O)C1=C(C)N=c2s/c(=C/c3cccc([N+](=O)[O-])c3O)c(=O)n2C1c1ccc(OC)cc1OC (configuration not stated),.,0.2,0.2,.,-6.3,.
Oc1[nH]c2ccccc2c1N=Nc1ccccc1,-2.3,1.2,-1.4,-4.5,157.9*,0.8
COc1ccc(-c2cn[nH]c2-c2ccc(OCc3ccc(F)cc3)cc2O)cc1OC,13.2,20.1,-0.2,2.4,5.0,15.8
COCCNC(=O)c1cc2c(c(-c3cccc(-c4ccc(C#N)cc4)c3)n1)[C@H](CCO)N(C(=O)CC1CC1)C2,.,.,0.8,.,.,.
CCC(C)c1ccc(C(C)NC(=S)NC2CCCCC2)cc1 (configuration not stated),.,-1.0,1.6,.,0.5,.
Oc1c(Br)c(Br)c(Br)c(Br)c1Br,.,30.7*,.,.,-7.6,.
C[C@H](CO)N1C[C@H](C)[C@H](CN(C)S(=O)(=O)c2ccc(Cl)cc2)OCCCC[C@H](C)Oc2ccc(NC(=O)c3ccccc3)cc2C1=O,.,.,-0.3,.,.,.
O=C(Nc1nncs1)c1ccc(S(=O)(=O)c2ccccc2)cc1,5.9,173.1*,.,3.2,8.9,5.9
CC[n+]1ccccc1/C=C1\Sc2ccc(C)cc2N1C,100.5*,1.8,1.7,-4.9,-33.8,26.6
COc1cccc(C(=O)NCc2ccco2)c1OC,-4.3,0.9,-1.0,-5.5,1.5,-0.8
CCOC(=O)Cn1cc(/C=C/[N+](=O)[O-])c2ccccc21,5.6,-0.1,0.4,-2.2,-3.0,11.0
CCCC1COC(Cn2cncn2)(c2ccc(Cl)cc2Cl)O1 (configuration not stated),7.9,134.1*,.,9.4,-0.6,4.0
Nc1ccc(OCc2ccccc2)cc1[N+](=O)[O-],-17.2,-0.3,1.6,12.9,4.9,7.6
COc1ccc(Nc2nc3c(C)cccc3cc2C#N)c(OC)c1,-0.8,-0.4,.,0.1,35.0,-1.9
O=C(Nc1nc2n(n1)C(c1ccc(Cl)cc1)CC(c1ccc(Cl)cc1)N2)c1ccco1 (configuration not stated),-34.1,.,.,-3.5,-9.4,17.8
C/C(=N\O)C(C)(C)Nc1ccc(Br)cc1,.,0.3,-0.1,.,53.0*,.
COc1cccc(CC(=O)OC(C)C(=O)Nc2ccc(N3CCOCC3)cc2)c1 (configuration not stated),0.0,-0.3,-2.3,-6.4,-6.5,-0.4
CON=CC(C#N)=Cc1cc(C(=O)c2ccc(F)cc2)cn1C,-2.3,.,.,-2.7,.,1.6
COc1ccc(CC(C)=NNC(=O)C2COc3ccccc3O2)cc1 (configuration not stated),-2.2,.,.,-7.0,.,-1.7
COc1ccc(C=NNC(=O)c2ccccc2Cl)cc1CSc1nc2ccccc2s1,-2.4,.,.,2.3,.,-4.3
Cc1ccc2nc3sc(C(=O)NCc4ccco4)c(N)c3cc2c1,-15.7,5.0,.,13.2,81.8*,-10.3
